Measured values from PubChem BioAssay AID488969 (Vanderbilt High Throughput Screening Facility, 2010).
Whole data set: some 110,000 compounds, median “z-score” near -0.1, cut for the highest 2% near 2. For the sample, the highest values were picked, then their nearest neighbours and some compounds at random. Activity calls are given as the source filed them.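 Rule for the calls: active = z-score in the third read window above 3 or below -3; inactive = the rest.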

These compounds were tested against Metabotropic glutamate receptor 8 (Rattus norvegicus) (UniProt P70579) (assay: mGluR8 Gi/Go-coupled signaling modulation – cell-based, rat, thallium flux, HTS, primary screen (AID 488969)). Settings: HEK293 rat mGluR8, GIRK (G protein-gated inwardly rectifying potassium channel) thallium flux, FluoZin2; at 10 µM; stronger effect = higher value; submaximal glutamate (EC20) added with thallium.
Sequence of Metabotropic glutamate receptor 8 (Rattus norvegicus) (P70579 whole entry, looked up): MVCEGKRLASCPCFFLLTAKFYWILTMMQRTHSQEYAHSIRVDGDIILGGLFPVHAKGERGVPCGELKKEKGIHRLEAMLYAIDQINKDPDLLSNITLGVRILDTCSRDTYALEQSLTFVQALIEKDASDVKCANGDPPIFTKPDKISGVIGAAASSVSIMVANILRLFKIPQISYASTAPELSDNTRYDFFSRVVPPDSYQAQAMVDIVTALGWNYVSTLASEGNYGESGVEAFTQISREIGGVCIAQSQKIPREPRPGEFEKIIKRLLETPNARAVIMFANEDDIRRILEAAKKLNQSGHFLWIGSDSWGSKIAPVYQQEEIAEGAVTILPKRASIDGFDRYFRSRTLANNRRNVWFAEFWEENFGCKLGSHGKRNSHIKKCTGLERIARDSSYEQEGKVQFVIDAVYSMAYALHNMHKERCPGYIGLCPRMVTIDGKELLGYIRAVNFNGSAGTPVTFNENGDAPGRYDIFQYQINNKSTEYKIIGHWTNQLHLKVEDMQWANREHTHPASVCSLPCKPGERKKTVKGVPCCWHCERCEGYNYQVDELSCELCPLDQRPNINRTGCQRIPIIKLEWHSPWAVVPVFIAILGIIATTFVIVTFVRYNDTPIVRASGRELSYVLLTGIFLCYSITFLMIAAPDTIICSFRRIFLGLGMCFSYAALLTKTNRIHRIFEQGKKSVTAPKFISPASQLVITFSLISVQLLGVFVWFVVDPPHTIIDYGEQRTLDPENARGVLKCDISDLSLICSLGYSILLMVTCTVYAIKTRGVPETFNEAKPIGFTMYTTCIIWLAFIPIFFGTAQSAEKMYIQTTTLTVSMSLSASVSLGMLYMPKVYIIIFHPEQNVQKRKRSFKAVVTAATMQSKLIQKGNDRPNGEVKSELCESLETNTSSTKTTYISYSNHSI

With `CCCCN(CCCC)C(=S)NC(=O)C(C)(C)C` the z-score was 5.35 (active).
For `O=C(C1CCCN1S(=O)(=O)c1cccc2cccnc12)N1CCn2c1nc1ccccc12` (stereo not given), the z-score was 3.63 (active).
With `S=c1[nH]nc(-c2cc3c(s2)-c2ccccc2CC3)o1` the z-score was 16.3 (active).
In the case of `COC(=O)Nc1nc(C)c(C(=O)N(C)C)s1`, the z-score is reported as 4.58 (active).
With `O=C(CCN1C(=O)COc2ccccc21)NCCCN1CCc2ccccc2C1` the z-score was 7.6 (active).
With `Cc1ccc(N2CC(C(=O)N/N=C/c3sccc3C)CC2=O)cc1` (stereo not given) the z-score was 3.3 (active).
In the case of `Cc1ccsc1/C=N/NC(=O)c1sccc1C`, the z-score is reported as 5.91 (active).
For `O=C(NC(=S)Nc1nc2ccccc2s1)c1ccco1`, the z-score was 8.72 (active).
`COc1ccc(CN(C)CC(=O)NC(=O)NCc2ccccc2)cc1OC` was tested, and the z-score was 5.52 (active).
With `Cc1cc(C)c2nc(SC(C)C(=O)NCC(=O)Nc3ccc(F)c(F)c3F)cc(C)c2c1` (stereo not given) the z-score was 7.48 (active).
With `CCn1c(SCC(N)=O)nc2sc3c(c2c1=O)CCCC3` the z-score was 8.59 (active).
With `O=C(Nc1nnc(SCc2ccc(F)cc2)s1)C1CC(=O)N(c2ccc3c(c2)OCCO3)C1` (stereo not given) the z-score was 3.68 (active).
`COc1ccccc1NC(=O)c1cc(C(=O)Nc2ccccc2OC)cc(N2C(=O)CCC2=O)c1` was tested, and the z-score was 4.66 (active).
In the case of `COc1ccccc1NC(=O)c1ccc(S(=O)(=O)N2CCCC2)cc1`, the z-score is reported as 3.99 (active).
In the case of `Cc1ccc(Nc2cc(C)nn2-c2nc(C)cc(=O)[nH]2)cc1`, the z-score is reported as 16.4 (active).

First: CC(C)(C)C(=O)NC(=S)N1CCCC1
Second: CC(C)(C)C(=O)NC(=S)NCc1ccccc1
The z-score of the first is higher: -0.128 for the first, -0.201 for the second.

First: COC(=O)c1ccc(C(=O)OC)c(NC(=O)COC(=O)C23CC4CC(CC(O)(C4)C2)C3)c1
Second: COC(=O)c1cccc(NC(=O)CCc2ccccc2)c1
The z-score of the first is lower: -1.04 for the first, -0.143 for the second.

First: Cc1cccc(NC(=O)Nc2ccc(C)c(C)c2)n1
Second: Cc1ccc(Nc2cc(C)nn2-c2nc(C)cc(C)n2)cc1
The z-score of the first is lower: -0.316 for the first, 0.547 for the second.

Compared with `Cc1cc(NC(=O)CSc2nnc(-c3cccnc3)n2C)no1`, `Cc1cc(NC(=O)CSc2nnc(-c3cccnc3)n2N)no1` is lower in z-score: 0.0216 for the first, -0.404 for the second.

Going from `CCCCn1c(SCC(=O)Nc2cc(C)on2)nnc1-c1cccnc1` to `Cn1c(=O)c(C(=O)Nc2cccnc2)c(O)c2ccccc21`, the z-score falls from 2.11 to 1.29.

First: COc1ccc(NC(=S)N2CCN(C/C=C/c3ccccc3)CC2)cc1
Second: O=[N+]([O-])c1ccc(OCC(O)CN2CCN(c3ccccc3F)CC2)cc1 (stereo not given)
The z-score of the first is lower: -0.821 for the first, -0.357 for the second.

Compared with `COc1ccc(S(=O)(=O)N(CCc2ccccc2)CC(=O)NC(C)C)cc1`, `CCNC(=O)CN(CCc1ccccc1)S(=O)(=O)c1ccc(OC)cc1` is higher in z-score: -0.387 for the first, -0.329 for the second.

Going from `COc1ccc(S(=O)(=O)N(CCc2ccccc2)CC(=O)O)cc1` to `COc1cccc(CN(C)CC(=O)NC(=O)NCc2ccccc2)c1`, the z-score falls from 2.73 to 0.16.

Going from `COc1ccccc1NS(=O)(=O)c1ccc2oc(SC3CCOC3=O)nc2c1` (stereo not given) to `COc1ccccc1NC(=O)c1ccc(S(=O)(=O)N2CCOCC2)cc1`, the z-score rises from -1.2 to 0.986.

First: CCOC(=O)CSC1=Nc2ccccc2C2=NC(CC(=O)NCc3ccc(OC)cc3)C(=O)N12 (stereo not given)
Second: CCOC(=O)CSC1=Nc2ccccc2C2=NC(CC(=O)NCc3ccccc3)C(=O)N12 (stereo not given)
The z-score of the first is lower: 0.556 for the first, 2.91 for the second.

Going from `CCOC(=O)CSC1=Nc2ccccc2C2=NC(CC(=O)NCc3cccs3)C(=O)N12` (stereo not given) to `CCN1C(=O)c2ccc(C(=O)NCc3ccccc3)cc2C1=O`, the z-score falls from 0.253 to -0.278.

First: O=C(Nc1ccc(F)cc1)c1ccc(-n2ccnc2)nc1
Second: COc1ccccc1NC(=O)c1cccnc1
The z-score of the first is lower: -0.238 for the first, 0.226 for the second.

First: CCN(CC)S(=O)(=O)c1cccc(C(=O)N[C@H](C(=O)Nc2nc3ccccc3s2)C(C)C)c1
Second: O=C(COC(=O)c1ccco1)Nc1nc2ccccc2s1
The z-score of the first is higher: 0.326 for the first, 0.111 for the second.

Going from `CN(C)CCCN1C(=O)CSC1c1ccccc1` (stereo not given) to `CN(CC(=O)NC(=O)NCc1ccccc1)Cc1ccc(Cl)cc1`, the z-score falls from -0.244 to -0.334.

First: O=C(C1CCN(S(=O)(=O)c2cccc3cccnc23)CC1)N1CCn2c1nc1ccccc12
Second: O=C(C1CCCN(S(=O)(=O)c2cccc3cccnc23)C1)N1CCc2ccccc21 (stereo not given)
The z-score of the first is higher: -0.522 for the first, -1.2 for the second.

Compared with `O=C(C1CCCN1S(=O)(=O)c1cccc2cccnc12)N1CCc2ccccc2C1` (stereo not given), `O=C(C1CCCN1S(=O)(=O)c1cccc2cccnc12)N1CCc2ccccc21` (stereo not given) is higher in z-score: -0.115 for the first, 2.97 for the second.

Going from `O=C(C1CCCN1S(=O)(=O)c1cccc2cccnc12)N1CCN(c2ccccc2)CC1` (stereo not given) to `O=C(CCC(=O)OCC(=O)c1ccc(-c2ccccc2)cc1)Nc1cccc2cccnc12`, the z-score falls from -0.0642 to -0.0975.

Compared with `Cc1nc2cc(-c3ccc(Cl)cc3)nn2c(C)c1CCC(=O)NCc1ccco1`, `O=C(NCc1ccco1)c1ccc(COc2cc(Cl)ccc2Cl)cc1` is higher in z-score: -0.0434 for the first, 0.104 for the second.

Compared with `CCOC(=O)c1oc2ccccc2c1NC(=O)COc1ccc(F)cc1`, `O=C(COC(=O)CCCOc1ccc(Cl)cc1Cl)NCc1ccc(F)cc1` is higher in z-score: -0.456 for the first, -0.191 for the second.

Going from `CCSc1nnc(-c2cc3c(s2)-c2ccccc2CC3)o1` to `CSc1nnc(-c2cc3c(s2)-c2ccccc2CC3)o1`, the z-score rises from 0.000914 to 0.0264.

Compared with `N=c1sccn1CC(=O)Nc1cccc2ccccc12`, `O=C(CSc1nc(-c2cccs2)cc(C(F)(F)F)n1)NCc1ccccc1` is lower in z-score: -0.00239 for the first, -0.654 for the second.

First: Cc1nc(NC(=O)C2CC2)sc1C(=O)N(C)C
Second: CCOC(=O)Nc1nc(C)c(C(=O)N(C)C)s1
The z-score of the first is lower: -0.405 for the first, -0.0609 for the second.

First: O=C(CN1C(=O)COc2ccccc21)NCCCN1CCc2ccccc2C1
Second: O=C(CCN1C(=O)COc2ccccc21)NCCN1CCc2ccccc2C1
The z-score of the first is higher: 0.383 for the first, -0.306 for the second.

Compared with `Cc1ccc(/C=C(\C#N)c2nc3ccccc3[nH]2)s1`, `Cc1sc2ncnc(N=Nc3c(O)[nH]c4ccccc34)c2c1C` is higher in z-score: -0.0719 for the first, -0.0288 for the second.

First: Cc1ccsc1/C=N/NC(=O)c1cccs1
Second: Cc1ccsc1/C=N/NC(=O)C1CC(=O)N(c2ccccc2)C1 (stereo not given)
The z-score of the first is higher: 0.356 for the first, 0.243 for the second.

First: Cc1ccc(N2CC(C(=O)N/N=C/c3cccc([N+](=O)[O-])c3)CC2=O)cc1 (stereo not given)
Second: Cc1nc2c(C)cccc2cc1C(=O)N/N=C/c1cccc([N+](=O)[O-])c1
The z-score of the first is higher: -0.282 for the first, -0.361 for the second.

Going from `CSc1ccc(/C=N/NC(=O)c2sccc2C)cc1` to `COc1ccc(/C=N/NC(=O)CCCOc2ccc(Cl)cc2Cl)cc1`, the z-score rises from -0.312 to -0.126.

Compared with `O=C(NCc1ccc(-c2nc3ccccc3s2)cc1)c1ccc(Br)o1`, `O=C(NCc1ccc(-c2nc3ccccc3s2)cc1)c1ccco1` is higher in z-score: -0.21 for the first, -0.111 for the second.

Going from `O=C(NC(=S)NCc1ccc(-c2nc3ccccc3s2)cc1)c1ccco1` to `O=C(Nc1ccccc1-c1nc2ccccc2s1)c1ccco1`, the z-score falls from 2.52 to -0.0204.

First: O=C(COc1ccc(Cl)cc1Cl)NC(=O)N1CCCCC1
Second: COc1ccccc1NS(=O)(=O)c1ccc(C)c(NC(=O)c2ccc(S(=O)(=O)N3CCCCCC3)cc2)c1
The z-score of the first is higher: 1.09 for the first, -0.106 for the second.

Going from `CCOC(=O)c1cc(OC(=O)c2cccnc2)n(-c2ccccc2)n1` to `COC(=O)C1=C(C(=O)c2ccccc2)C(c2ccc(OC)c(OC)c2)Nc2nnnn21` (stereo not given), the z-score rises from -0.265 to 0.0695.

Compared with `C/C(=N\NC(=O)CSc1nnc(C)s1)c1ccc(O)cc1`, `Cc1ccc(-c2nnc(CSc3nnc(C)s3)o2)cc1` is higher in z-score: 0.00192 for the first, 0.552 for the second.

Compared with `NC(=S)N/N=C/c1ccc(-c2cc(Cl)cc(Cl)c2)o1`, `NC(=S)N/N=C/c1ccc(-c2ccc(Cl)c(Cl)c2)o1` is lower in z-score: 0.987 for the first, 0.653 for the second.

First: NC(=S)N/N=C/c1ccc(-c2cc(Cl)ccc2Cl)o1
Second: Cc1cc(S(=O)(=O)n2cnc3cc([N+](=O)[O-])ccc32)ccc1Cl
The z-score of the first is higher: 2.21 for the first, -0.268 for the second.

Going from `CCCCOC(=O)CSc1n[nH]c(=O)[nH]c1=O` to `CCn1c(SCC(=O)OC)nc2sc3c(c2c1=O)CCC3`, the z-score rises from -0.957 to -0.399.

First: Cc1ccc(-c2nnc(CSc3nc(C(C)C)nc4sc(C)c(C)c34)o2)cc1
Second: CCc1nc(SCc2nnc(-c3ccc(C)cc3)o2)c2c(C)c(C)sc2n1
The z-score of the first is lower: 1.42 for the first, 2.26 for the second.

Compared with `COc1ccc2c(Cl)c(C(=O)NCCCn3ccnc3)sc2c1`, `COc1ccc(Nc2cc(C(=O)NCc3ccco3)c3ccccc3n2)cc1` is higher in z-score: -0.0695 for the first, -0.00632 for the second.

Going from `Cc1cc(SC(C)C(=O)NCC(=O)Nc2ccc(F)c(F)c2F)nc2ccccc12` (stereo not given) to `Cc1ccc(-n2nnnc2SC(C)C(=O)NCC(=O)Nc2ccc(F)c(F)c2F)c(C)c1` (stereo not given), the z-score falls from -0.101 to -0.287.

First: CCCCC(=O)Nc1ccc(C(=O)NNC(=O)c2cccs2)cc1
Second: COc1ccccc1NC(=O)c1ccc(N)cc1
The z-score of the first is lower: -0.305 for the first, 0.511 for the second.

First: COc1ccc(Cc2nnc(N)s2)cc1
Second: CCOC(=O)c1c(C)nc2sc(C(N)=O)c(N)c2c1-c1ccccc1
The z-score of the first is higher: -0.0129 for the first, -1.25 for the second.

Compared with `CCn1c(SCC(=O)O)nc2sc3c(c2c1=O)CCC3`, `COC(=O)c1ccc(CSc2nnc(NC(=O)C3CC(=O)N(c4ccc5c(c4)OCCO5)C3)s2)cc1` (stereo not given) is higher in z-score: -1.62 for the first, 0.162 for the second.

First: CCc1nnc(NC(=O)C2CC(=O)N(c3ccc4c(c3)OCCO4)C2)s1 (stereo not given)
Second: CN(C)CC1CCCCC1C1(O)c2ccccc2CSc2sccc21 (stereo not given)
The z-score of the first is lower: -0.124 for the first, 1.47 for the second.

First: O=C(NCc1ccco1)C(Cc1ccccc1)NS(=O)(=O)c1cccc2nsnc12 (stereo not given)
Second: O=C(O)c1cc(S(=O)(=O)Nc2ccccc2C(=O)O)ccc1O
The z-score of the first is higher: -0.0409 for the first, -0.576 for the second.

Compared with `Cn1c(=O)[nH]c(=O)c2c1nc(Br)n2CCCSc1nc2ccccc2o1`, `C=CCSc1nnc(Cc2cc(=O)[nH]c(=O)[nH]2)n1-c1cc(C)ccc1C` is higher in z-score: -0.621 for the first, -0.111 for the second.

Compared with `Cc1ccc(NS(=O)(=O)c2cc([N+](=O)[O-])ccc2NNC(=S)Nc2cccc(Cl)c2)c(C)c1`, `Cc1ccc(S(=O)(=O)n2cnc3cc([N+](=O)[O-])ccc32)cc1C` is higher in z-score: -0.12 for the first, 2.81 for the second.

Going from `Cc1cccc(Sc2ccc([N+](=O)[O-])cn2)c1` to `Cc1ccc(S(=O)(=O)n2cnc3cc([N+](=O)[O-])ccc32)c(C)c1C`, the z-score rises from -1.63 to -0.143.

First: Cc1cc(C)nc(-n2nc(C)cc2Nc2ccccc2)n1
Second: CN(C)Cc1ccccc1C1(O)c2ccccc2CSc2ccccc21 (stereo not given)
The z-score of the first is higher: -0.115 for the first, -0.164 for the second.

Work on `CN1CCC(C2(O)c3ccccc3CSc3sccc32)CC1` (stereo not given) yielded a z-score of 2.02.
